# Data as given in the supplement of paper PMC9337992.
# ± gives the standard deviation of the averaged measurements.
# System: MDAMB468
# Test: cell proliferation (confluence) relative to DMSO control; higher = less growth inhibition
# Details: 5 uM; 6 d
# Protocol: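 Epigenetic chemical probe screen: 15 TNBC cell lines, 500 cells per well in 384-well plates, treated with 5 uM of each of 36 SGC probes for 6 d. Confluency was imaged by IncuCyte ZOOM and normalised to DMSO control wells. Four replicate wells per compound.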
row,SMILES,cell proliferation [%]
1,O=C([C@@H](Cc1cccc(C(F)(F)F)c1)NS(=O)(=O)c1cc(F)c2c(c1)CCNC2)N1CCCC1,50.5 ± 25
2,CC(C)Oc1ccc(-c2c[nH]cc2CN(C)CCO)cc1,37 ± 7.3
3,COc1cc(C#N)ccc1S(=O)(=O)Nc1ccc2c(c1)cc(C)c(=O)n2C,40.4 ± 6.3
4,CCCc1cc(C)n(C)c(=O)c1CN(C)C(=O)c1cc(-c2ccc(N3CCN(C(C)C)CC3)nc2)cc2c1cnn2C(C)C,70.4 ± 6.3
5,Cn1cc(CCn2cnc(-c3cnn(C)c3)c2-c2ccc(C#N)cc2)cn1,55.5 ± 13
6,COc1cc2c(cc1OCCCN1CCCC1)N=C(N)C21CCC1,71.6 ± 11
7,O=C(c1ccc(C(=O)N2CCC(N3CCCC3)CC2)c(Nc2ccccc2)c1)N1CCC(N2CCCC2)CC1,74.9 ± 8.6
8,Cc1cc(=O)n(C)c2cc(N3C(=O)CC[C@H](NS(=O)(=O)CC(C)C)[C@H]3c3ccc(Cl)cc3)ccc12,59.3 ± 2.4
9,COc1ccccc1C(=O)Nc1cc2c(cc1N1CCCC1)n(C)c(=O)n2C,39.3 ± 3.8
10,COc1ccc(CCc2nc3cc(-c4c(C)noc4C)ccc3n2C[C@H](C)N2CCOCC2)cc1Cl,32.8 ± 4
11,CCCOc1ccn2c(C(C)=O)cc(-c3ccccc3S(C)(=O)=O)c2c1,66 ± 5.1
12,CCOC(=O)CCNc1cc(N2CCc3ccccc3CC2)nc(-c2ccccn2)n1,9.55 ± 1.9
13,CCN(C(=O)CO)[C@H]1CN(/C(=N\C#N)Nc2cccc(OC(F)F)c2)N=C1c1ccc(Cl)c(Cl)c1,55.2 ± 6
14,CC(C)Oc1ccc(-c2c[nH]cc2CN(C)CCN)cc1,19.3 ± 5.7
15,COc1cc(-c2cn(C)c(=O)c3cnccc23)c(OC)cc1CN(C)C,53.6 ± 13
16,O=C(NCC(=O)N1CCCC1)Nc1ccc2cnccc2c1,40.6 ± 15

row,SMILES,cell proliferation [%]
1,CCOC(=O)CCNc1cc(N2CCc3ccccc3CC2)nc(-c2cccnc2)n1,71.9 ± 10
2,COc1ccccc1S(=O)(=O)Nc1ccc2c(c1)CN(C)C(=O)N2,23.2 ± 2.7
3,CNCCN1CCC(OCc2ccccc2)CC1,37.4 ± 6.8
4,Clc1cc2c(NC3CCCC3)nnc(-c3ccncc3)c2cc1Cl,56.9 ± 7.9
5,Cc1nnc2c3ccccc3c(N[C@@H](C)[C@H](c3ccccc3)N(C)C)nn12 [L-moses],41 ± 3.8
6,O=C(/C=C/N1C[C@H]2C[C@@H]1CN2c1ccccn1)c1ccccc1O,75.6 ± 6.1
7,CC(C)N(CCCNC(=O)Nc1ccc(C(C)(C)C)cc1)C[C@H]1O[C@@H](n2cc(Br)c3c(N)ncnc32)[C@H](O)[C@@H]1O,54.2 ± 14
8,O=C(NC[C@H](O)CN1CCc2ccccc2C1)c1ccnc(NC2CCC2)c1,32 ± 1.8
9,COc1cc2c(NC3CCN(C(C)C)CC3)nc(C3CCCCC3)nc2cc1OCCCN1CCCC1,67.2 ± 8
10,CCCc1cc(C)[nH]c(=O)c1CNC(=O)c1cc(-c2ccc(N3CCN(C(C)C)CC3)nc2)cc2c1cnn2C(C)C,13.3 ± 14
11,CN(C)[C@H]1CN(C2CCc3cccc(F)c32)C[C@@H]1c1ccc(N2CCN(S(C)(=O)=O)CC2)cc1 (some centres not stated),62.7 ± 4.4
12,CCC(=O)N1CCOc2c(cc(-c3ccc(OC)c(OC)c3)cc2OC[C@H]2CCCN(C)C2)C1,37.1 ± 9
13,COc1c(C)cc(NC(=O)c2nn(Cc3ccc(F)cc3)c3c2CN(C(=O)c2ccc[nH]2)C[C@]3(C)C(N)=O)cc1C,35.5 ± 4.7
14,CCn1cc(-c2cccc(C(F)(F)F)c2)c2sc(C(=N)NC3CCS(=O)(=O)CC3)cc2c1=O,29.1 ± 4.8
15,CC[C@H](C)n1cc(C)c2c(C(=O)NCc3c(C)cc(C)[nH]c3=O)cc(-c3ccc(N4CCNCC4)nc3)cc21,15.4 ± 9
16,CCCc1cc(C)[nH]c(=O)c1CNC(=O)c1cc(-c2ccnc(N3CCN(C)CC3)c2)cc2c1cnn2C(C)C,67.7 ± 12
